This note sets out measurements from PubChem BioAssay AID1063 (University of Pittsburgh Molecular Library Screening Center, 2008).

About 18,000 (9%) of roughly 200,000 compounds were called active. The list comes from a sample in which actives are over-represented; it also holds similar structures and randomly drawn compounds. A number with no mark means an inactive call. Cut-off read from the data, not from the text of the source: active = inhibition above about 50%; inactive = the rest.

A short description of the assay: antileishmanial activity against promastigotes – primary screen (AID 1063).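 Note: promastigotes grown with compound for 44 hours at 28 °C.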 Particulars: Leishmania major promastigotes, resazurin fluorescence viability; at 10 µM; stronger effect = higher value. For orientation: The colour change of resazurin is a common sign of viable cells or microbes.
In the case of `NC1=NC2(CCCCC2)N(c2ccc(F)cc2F)C(N)=N1`, the inhibition (in general, the change of the read-out against control, counted positive when it falls) was -5.15%.
Next, `CC(C)CCNC(=O)Cn1c(=O)oc2cc(S(=O)(=O)N3CC(C)CC(C)C3)ccc21` (stereo unspecified): -10.9%; `OCCNCc1cccc(OCc2ccccc2Cl)c1`: 88.8% (active).
As for `Cc1ccnc(SCCn2c(N(C)Cc3ccccc3)nc3c2c(=O)n(C)c(=O)n3C)n1`, the figure is 34.8%; as for `CC(NC(=S)NC1CCCCC1)C(c1ccccc1)N1CCOCC1` (stereo unspecified), 1.15%.
As to `CCOC(=O)C1CCCN(C(=O)c2cccc(S(=O)(=O)N3CCOCC3)c2)C1` (stereo unspecified), the inhibition was -6.48%.
As for `CC(=O)N/N=C/c1cc2c(cc1[N+](=O)[O-])OCO2`, the figure is -2.52%.
As for `CCCCCC(=O)Nc1ccc2oc(-c3ccncc3)nc2c1`, the figure is 96.4% (active); as for `CN(CC(=O)Nc1ccc(S(=O)(=O)N2CCCC2)cc1)Cc1ccc(Cl)c(Cl)c1`, 92% (active); as for `Cc1cccc(NC(=S)Nc2ccc(Cl)c(Cl)c2)c1`, 33.5%.
As for `CCOC(=O)C1(Cc2cccc(OC)c2)CCCN(S(=O)(=O)c2cccnc2)C1` (stereo unspecified), the figure is 1.74%; as for `Cc1cccc2nc(CSc3nc4[nH]ncc4c(=O)n3-c3cccc(Cl)c3)cc(=O)n12`, 56.1% (active).
In the case of `C/C(Cc1ccccc1)=N\NC(=O)CNC(=O)c1cccc(Br)c1`, the inhibition is 51.4% (active).
As for `CC(=O)c1ccc(NC(=S)N(Cc2ccccc2)C(C)C2CC2)cc1` (stereo unspecified), the figure is 11.1%.
Regarding `COc1cc2[nH]c(=O)n(Cc3ccc(C(=O)NC4CCN(Cc5ccccc5)CC4)cc3)c(=O)c2cc1OC`, the inhibition was -5.05%.
As for `CN(Cc1ccccc1)Cc1ccccc1F`, the figure is -3.21%; as for `Cc1cc(NC(=O)CCC2COc3ccccc3O2)no1` (stereo unspecified), -5.57%; as for `COC(=O)c1ccc(N(CC(=O)NC2CCCC2)C(=O)CNC(=O)c2ccco2)cc1`, -5.36%.
Next, `CC(=O)N1CCN(c2ccc(NCc3ccc(C(C)C)cc3)cc2)CC1`: 81.4% (active); `CC(=O)N(CN1C(=O)C2C3C=CC(C3)C2C1=O)c1cccc(Cl)c1` (stereo unspecified): -6.29%; `COc1cccc(N(C(=O)C2COc3ccccc3O2)C(C(=O)NC2CCCCC2)c2ccc(O)cc2)c1` (stereo unspecified): 98.3% (active).
Turning to `COc1cc(OC)cc(C(=O)OCC(=O)Nc2sccc2C(N)=O)c1`, the inhibition is 18.3%.
Next, `CCN(CC)CCOc1ccc2c(c1)C(=NNC(=O)c1ccccn1)c1cc(OCCN(CC)CC)ccc1-2`: 101% (active); `O=C(NCCc1ccccc1)/C(=C\c1ccc([N+](=O)[O-])cc1)NC(=O)c1ccccc1`: -2.32%; `COc1ccccc1N1CCN(C(=O)c2cc3c(-c4ccc(Cl)cc4)nn(C)c3s2)CC1`: 60.4% (active).
Next, `COC(=O)CNC(=O)c1ccccc1[N+](=O)[O-]`: -1.1%; `COc1ccc(CC(=O)Nc2cc(S(=O)(=O)N3CCCCC3)ccc2N2CCN(C)CC2)cc1`: 47%.
Next, `O=C(CC1Nc2ccccc2NC1=O)Nc1ccccc1NC(=O)CC1Nc2ccccc2NC1=O` (stereo unspecified): -4.12%; `COc1ccc(-n2cnc3cc(NCc4ccco4)ccc32)cc1`: 90.2% (active); `COC(=O)c1sc2[nH]c(=S)n(N)c(=O)c2c1C`: -7.2%.
As to `C=CCN(CC=C)CCOc1ccccc1[N+](=O)[O-]`, the inhibition was 12.2%.
As for `Cc1cc(C)c2nc(SCCC#N)nc(C)c2c1`, the figure is 5.11%.
Next, `O=C(CCN1C(=O)c2ccccc2C1=O)Nc1ccncc1`: -8.03%.
Regarding `CCCCC(=O)Nc1ccc2c(c1)OCCO2`, the inhibition is 1.71%.
As for `O=[N+]([O-])c1ccccc1N/N=C1\CCc2ccccc21`, the figure is -1.95%; as for `O=C(N/N=C/c1cc([N+](=O)[O-])ccc1O)/C(=C\c1cccs1)NC(=O)c1ccccc1`, 85.6% (active).
`N#Cc1cc([N+](=O)[O-])ccc1Oc1cccc(/C=N/NC(=O)c2ccc(Cl)cc2)c1`: the inhibition is 15.7%.
Next, `CSc1ccccc1NC(=O)Cc1ccc(Br)cc1`: 53.5% (active); `C=CCC(C(=O)c1ccccc1)[N+](C)(C)CC=C` (stereo unspecified): -3.06%; `COc1ccc(/C=N/NC(=O)CNC(=O)c2ccc(S(=O)(=O)N3CCCC3)cc2)c(OC)c1`: 28.7%.
Take `N#CCC(=O)N/N=C/c1ccc(SCC(=O)Nc2ccccc2)o1`: the inhibition is -1.51%.
Next, `CCOC(=O)c1cnc2[nH]c3ccccc3n2c1=O`: 7.85%.
As for `CN(C)c1ccc(CNC2C3CC4CC(C3)CC2C4)cc1` (stereo unspecified), the figure is 75.6% (active).
Next, `Cc1c(Cc2ccccc2)c(=O)oc2cc(OCC(N)=O)ccc12`: -6.96%.
In the case of `COc1ccc(C(c2nnnn2C2CCCCC2)N2CCN(c3ccccc3F)CC2)cc1` (stereo unspecified), the inhibition was 96.8% (active).
Next, `Cc1cccc(-n2cnc(C(=O)NNC(=S)Nc3ccccc3)c2)n1`: 87% (active).
Next, `COc1ccc(Nc2nc(-c3ccccc3)cs2)cc1`: -2.02%.
As for `CC1CCC(NC(=O)C2c3ccccc3C(=O)N2Cc2ccc3c(c2)OCO3)CC1` (stereo unspecified), the figure is 14.7%; as for `Cc1ccc2c(c1)C1CN(C)CCC1N2C(=S)Nc1ccc(OC(F)F)cc1` (stereo unspecified), 34.5%; as for `Clc1cccc(N=C2NN=C(c3ccc4c(c3)OCCO4)CS2)c1`, 4.41%.
On to `NS(=O)(=O)c1ccc(NC(=S)Nc2ccc(Br)c(Cl)c2)cc1`, for which the inhibition was 10.7%.
Next, `CC1=NNC(=O)C1CCC(=O)N/N=C\c1cccc(Cl)c1` (stereo unspecified): 0.75%; `O=C(CN1C(=O)c2cccc3cccc1c23)Nc1ccccc1`: -9.01%.
As for `Cc1cccc(-n2c(C)cc(/C=N/NC(N)=S)c2C)c1`, the figure is 79.6% (active); as for `Cc1ncoc1C(=O)NCCC(c1ccccc1)c1ccccc1`, 1.37%; as for `COc1ccc(F)cc1C(=O)C1CCCN(C(=O)CCc2ccccn2)C1` (stereo unspecified), -6.74%.
Next, `COc1cccc(CNn2cn[nH]c2=S)c1OCc1ccccc1`: 15.9%; `COc1ccccc1N(C(=O)Cn1nnc2ccccc21)C(C(=O)NCc1ccco1)c1ccc(C)o1` (stereo unspecified): -2.13%; `O=C(COC(=O)/C=C/c1nc2ccccc2s1)Nc1ccccc1Oc1ccccc1`: 51.7% (active).
`Cc1nnc(SCc2ccc(C(=O)c3ccc(Cl)cc3)o2)n1-c1ccccc1`: the inhibition is 98.6% (active).
Regarding `O=C(c1c(Cl)nc2sccn12)N1CCCc2ccccc21`, the inhibition was -2.07%.
On to `CC1CCCC(C)N1/N=C/c1ccccc1OC(F)F` (stereo unspecified), for which the inhibition was -3.94%.
Next, `CCN1CCC2(CCN(Cc3cn[nH]c3-c3ccc(OC)c(F)c3)C2)C1` (stereo unspecified): 1.79%; `O=C(Nc1nc(-c2ccc(-c3ccccc3)cc2)cs1)c1cnccn1`: 47.8%; `O=C1CN(C(=O)CN2C(=O)NC3(CCCCC3)C2=O)c2ccccc2N1`: -5.28%.
As for `Cc1cccc(C(=O)Nc2ccc3c(c2)C(=O)N(CC(C)C)C3=O)c1`, the figure is -9.76%; as for `Cc1cc(-c2n[nH]c(=S)n2/N=C/C(Br)=C/c2ccccc2)n[nH]1`, 88.5% (active); as for `CC(/C=N/NC(=O)c1ccncc1)=C\c1ccco1`, -2.49%.
Turning to `Cc1ccc2c(Cl)c(C(=O)Nc3nn[nH]n3)sc2c1`, the inhibition is 12.8%.
For the compound `CN(C)NC(=O)C(NC(=O)c1ccc(N)cc1)C12CC3CC(CC(C3)C1)C2` (stereo unspecified), the inhibition was 3.34%.
As for `O=C(O)CCc1nc2cc(Cl)ccc2n(Cc2ccccc2)c1=O`, the figure is -0.11%.
`N#C/C(=C/c1ccc(N2CCCCC2)o1)C(=O)NCCc1c[nH]c2ccccc12`: the inhibition was 0.13%.
Regarding `COC(=O)c1nc(NC(=O)c2ccc(C(C)(C)C)cc2)n[nH]1`, the inhibition is -4.46%.
Next, `Cc1cc(Oc2ccccc2)nc(N2CCOCC2)n1`: -4.03%.
`COc1ccc(-c2csc(NC(=O)CCCc3cccs3)n2)cc1`: the inhibition was 10.5%.
For the compound `Cc1ccc(-c2csc(N(Cc3ccco3)C(=O)c3cccs3)n2)cc1`, the inhibition is 100% (active).
As for `Cc1cc2ccccc2n1CCC(=O)O`, the figure is -7.95%.
As for `Cc1cc(Cl)ccc1OCCCC(=O)NCc1ccccn1`, the figure is 5.49%; as for `CC(C)CCNC(=O)c1cccnc1Sc1ccccc1`, 32.8%; as for `O=C1c2ccccc2C(=O)N1CCC(O)C[N+](=O)[O-]` (stereo unspecified), -0.84%.
With `Cc1cc(C(C)(C)C)cc(C)c1N`, the inhibition is 3.48%.
On to `COc1ccc(COC(=O)c2n[nH]c3ccccc23)cc1F`, for which the inhibition was 97.5% (active).
Next, `S=C(Nc1ccc(Br)cc1Cl)N1CCC2(CC1)OCCO2`: -4.82%; `C=CCN1C(=O)C(O)(CC(=O)c2ccccn2)c2ccccc21` (stereo unspecified): 3.64%.
Next, `Cc1cc2nc(C(F)(F)F)cc(-c3cccs3)n2n1`: 2.4%; `COc1ccc(N2CCN(C(=O)CCSCc3ccccc3F)CC2)cc1`: 3.84%; `COc1ccc(C2CC(c3cccs3)=NN2C(=O)CSc2nnc(N)s2)cc1OC` (stereo unspecified): 2.75%.
As for `N=c1n(Cc2ccc(Cl)cc2)c2ccccc2n1CC(O)c1ccco1` (stereo unspecified), the figure is 85.3% (active).
Consider `O=C(COc1ccc(NC(=O)c2ccccc2[N+](=O)[O-])cc1)c1ccc(F)cc1`, for which the inhibition was -3.68%.
With `CCc1nnc(NC(=O)C2CC(=O)N(c3ccc4c(c3)OCCO4)C2)s1` (stereo unspecified), the inhibition is -9.31%.
Next, `Cn1c(N)c(C(=O)COC(=O)/C=C/c2ccc(OC(F)F)cc2)c(=O)n(C)c1=O`: -9.55%.
Take `CN1/C(=C\C(=O)c2cccnc2Cl)C(C)(C)c2ccccc21`: the inhibition was 55.5% (active).
Next, `CCn1c(SCc2ccccc2)nc2c(c1=O)SCC2`: -0.56%; `Cc1noc(/C=C/N(C)C)c1S(=O)(=O)N1CCCC(C(=O)NCc2ccco2)C1` (stereo unspecified): -6.58%; `CC(NC(=O)Nc1ccccc1)C(c1cccs1)N1CCN(c2ccccc2)CC1` (stereo unspecified): -1.95%.
Next, `CCOc1ccc2nc(NCCNC(=O)C(C)(C)C)c(C)cc2c1`: 5.84%.
